This is an account of results in PubChem BioAssay (NCI).

This is part of a sample that, as a whole, favours compounds with a hit. Of some 83,000 tested, about 20% had one in any assay.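 Each cell line was grown in a 96-well plate and treated with one concentration of compound for 48 hours. Values below 10 were considered active.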 Unmarked numbers belong to inactive results. Calls of active or inactive are those of the source.

Test systems include HCT-15 colon; HT29 colon; SNB-75 CNS; SNB-19 CNS; U251 CNS; PC-3 prostate; SK-MEL-5 melanoma; UACC-62 melanoma; LOX IMVI melanoma; SK-MEL-28 melanoma.
Common to all, as to experiment: NCI-60 one-dose screen, 48 h (100 = growth as untreated, 0 = no growth, -100 = all killed)
Common to all, as to details: 10 µM unless noted

Consider `c1n[nH]cc1-c1nc2ccc3cn[nH]c3c2c2c1CCCC2`, for which the growth with HCT-15 colon is 96.2%; in the assay with HT29 colon it was 95.5%; in the assay on SNB-75 CNS, 108%; in the assay with SNB-19 CNS it was 82.2%; in the assay with U251 CNS, 88%; in the assay on PC-3 prostate it was 73.4%. The growth with SK-MEL-5 melanoma was 81.7%; with UACC-62 melanoma it was 81.4%; in the assay with LOX IMVI melanoma, 69.9%; in the assay on SK-MEL-28 melanoma, 98.2%.

As for `Fc1cccc(CNc2nc(SCCN3CCOCC3)nc3c2cnn3CC(Cl)c2ccc(Br)cc2)c1` (stereo not given), the growth was -64.7% (active) in the assay with HCT-15 colon; -49.9% (active) in the assay on HT29 colon; 42.3% in the assay with SNB-75 CNS; 42.2% in the assay with SNB-19 CNS; 25.2% in the assay with U251 CNS; 25.8% in the assay with PC-3 prostate. Besides, the growth with SK-MEL-5 melanoma is 3.78% (active); with UACC-62 melanoma, 28.2%; in the assay with LOX IMVI melanoma, 5.6% (active); in the assay with SK-MEL-28 melanoma it was 46.8%.

As to `COc1ccc2c(c1)C(=O)N(C)C2C1c2c(cc3c(c2OC)OCO3)CCN1C` (stereo not given), the growth with HCT-15 colon is 22.5%; with HT29 colon, 33.2%; with SNB-75 CNS it was 37.3%; with SNB-19 CNS it was 49.1%; in the assay on U251 CNS, 42.7%; in the assay with PC-3 prostate it was 46.9%. Moreover, the growth in the assay with SK-MEL-5 melanoma is 24.9%; in the assay with UACC-62 melanoma, 26.8%; with LOX IMVI melanoma it was 46.7%; in the assay on SK-MEL-28 melanoma, 55.9%.

As for `CCCCCCCCc1ccc(C(=O)Nc2ccc(C)cc2C(=O)O)cc1`, the growth was 53.2% with HCT-15 colon; 109% in the assay with HT29 colon; 106% with SNB-75 CNS; 67.5% in the assay with SNB-19 CNS; 75.4% in the assay with U251 CNS; 66.6% with PC-3 prostate. Also, the growth was 87.1% in the assay on SK-MEL-5 melanoma, 87.8% with UACC-62 melanoma, 89.9% in the assay on LOX IMVI melanoma and 108% in the assay on SK-MEL-28 melanoma.

As to `N#CC1=C(c2ccco2)Nc2c(c(-c3ccccc3)nn2-c2ccccc2)C12C(=O)Nc1ccc(Cl)cc12` (stereo not given), the growth in the assay on HCT-15 colon is 30.4%; in the assay with HT29 colon it was 41.9%; with SNB-75 CNS, -56.4% (active); in the assay on SNB-19 CNS, 3.22% (active); in the assay on U251 CNS it was -21.7% (active); in the assay on PC-3 prostate, -41% (active). The growth is 50.4% in the assay on SK-MEL-5 melanoma, 37.4% in the assay with UACC-62 melanoma, 2.55% (active) in the assay with LOX IMVI melanoma and 45.6% in the assay with SK-MEL-28 melanoma.

For `COc1ccc2c(c1)C(Sc1ccc(F)cc1)c1c(nc(N)c(C#N)c1N)O2` (stereo not given), the growth in the assay with HCT-15 colon is 80.6%; in the assay with HT29 colon it was 94.3%; in the assay with SNB-75 CNS, 66.5%; in the assay on SNB-19 CNS, 79.7%; in the assay with U251 CNS, 82%; with PC-3 prostate it was 55.1%. Besides, the growth with SK-MEL-5 melanoma is 91.2%; with UACC-62 melanoma it was 74.1%; in the assay on LOX IMVI melanoma it was 60.9%; in the assay on SK-MEL-28 melanoma, 112%.

In the case of `COC(=O)c1ccc(-c2c(-c3ccccc3)c(F)c3oc(C(=O)OC)c(N)c3c2-c2ccccc2)cc1`, the growth with HCT-15 colon is 77%; in the assay on HT29 colon, 102%; in the assay on SNB-75 CNS it was 95.7%; in the assay with SNB-19 CNS it was 80.2%; in the assay with U251 CNS, 82.2%; in the assay with PC-3 prostate, 92.1%. For the same compound, the growth with SK-MEL-5 melanoma was 99.4%; in the assay with UACC-62 melanoma it was 82.8%; in the assay with LOX IMVI melanoma, 81.6%; in the assay on SK-MEL-28 melanoma it was 98.9%.

Take `O=C(OCCOCCO)N(c1cccc(Br)c1)c1nc(SCCN2CCOCC2)nc2c1cnn2CC(Cl)c1ccc(Br)cc1` (stereo not given): the growth in the assay with HCT-15 colon is -38.8% (active); with HT29 colon, 0.205% (active); with SNB-75 CNS it was 47.7%; in the assay with SNB-19 CNS, -69% (active); in the assay on U251 CNS, 14.9%; in the assay on PC-3 prostate it was 12.1%. For the same compound, the growth with SK-MEL-5 melanoma is 34.2%; in the assay with UACC-62 melanoma, -58.9% (active); with LOX IMVI melanoma it was -92.8% (active); in the assay on SK-MEL-28 melanoma, -43.5% (active).

In the case of `COc1ccc(-c2nnc3c(/C=C/c4ccc(Br)cc4)nc4ccccc4n23)cc1`, the growth was -60.7% (active) with HCT-15 colon; -34.1% (active) with HT29 colon; 83.4% in the assay on SNB-75 CNS; 86.3% in the assay on SNB-19 CNS; 68.4% in the assay with U251 CNS; 86.4% with PC-3 prostate. Besides, the growth in the assay with SK-MEL-5 melanoma was 49.4%; with UACC-62 melanoma, 40.8%; with LOX IMVI melanoma, -87.9% (active); with SK-MEL-28 melanoma it was 72.4%.

Turning to `C=CCn1c(O)c(N=Nc2nc(-c3cc4ccccc4oc3=O)cs2)c2ccccc21`, the growth is 98.4% in the assay on HCT-15 colon; 17.2% in the assay with HT29 colon; -25% (active) in the assay on SNB-75 CNS; 38.7% with SNB-19 CNS; 13.3% with U251 CNS; 56.4% in the assay with PC-3 prostate. The growth was 33.3% in the assay with SK-MEL-5 melanoma, 52.6% with UACC-62 melanoma, 70.1% in the assay with LOX IMVI melanoma and 49.8% with SK-MEL-28 melanoma.

Regarding `Cc1ccc(C2CC(c3ccc(NC(=O)Nc4ccccc4)cc3)=NN2c2ccc(S(N)(=O)=O)cc2)cc1` (stereo not given), the growth in the assay with HCT-15 colon is -68% (active); with HT29 colon, -62% (active); with SNB-75 CNS, -68.1% (active); in the assay with SNB-19 CNS, -99.8% (active); in the assay with U251 CNS, -96.1% (active); in the assay on PC-3 prostate it was -59% (active). For the same compound, the growth in the assay on SK-MEL-5 melanoma is -96.6% (active); in the assay on UACC-62 melanoma, -96.2% (active); with LOX IMVI melanoma, -100% (active); in the assay with SK-MEL-28 melanoma, -99.7% (active).

On to `O=C(Nc1ccc(-c2ccc3c(c2)NC(=O)/C3=C\c2ccc[nH]2)cc1)Nc1cccc(Cl)c1`, for which the growth with HCT-15 colon was -32.5% (active); in the assay with HT29 colon, -61.5% (active); with SNB-75 CNS it was 16.6%; in the assay on SNB-19 CNS, 19.8%; in the assay with U251 CNS it was -52.4% (active); in the assay with PC-3 prostate it was 13.5%. Besides, the growth is -45.7% (active) with SK-MEL-5 melanoma, -36.3% (active) with UACC-62 melanoma, -88.4% (active) with LOX IMVI melanoma and -4.21% (active) in the assay with SK-MEL-28 melanoma.

As to `Cc1ccc(-c2cc(C(=O)N=Nc3c(O)[nH]c4ccc(F)cc34)c3ccccc3n2)cc1`, the growth in the assay on HCT-15 colon is 7.85% (active); in the assay with HT29 colon, 36.3%; in the assay on SNB-75 CNS it was 56.7%; in the assay with SNB-19 CNS, 41.9%; with U251 CNS, -30.9% (active); in the assay on PC-3 prostate it was 77.6%. In addition, the growth in the assay with SK-MEL-5 melanoma is 59.2%; with UACC-62 melanoma, 59.9%; with LOX IMVI melanoma it was 1.93% (active); with SK-MEL-28 melanoma, 14.5%.
